FMDV inh: High Throughput Screening for Foot and Mouth Disease Virus Antivirals | hit rate 1.2% among 410,000 | Potency, µM (top dose mostly 57.9 µM), for inactives: at the top dose activity change, negative = inhibition, most hits filed as inhibitors | AID 1159524, 2015 | FMDV antiviral cell-based qHTS; calls by dose curve; tested in HEK293T cells; further: read-out not given here; potency means the concentration at half of the fitted maximal effect; nearly all actives have a fitted effect of over 45% in size
HCV inhibitor: qHTS Assay for Inhibitors of Hepatitis C Virus (HCV) | hit rate 3.4% among 340,000 | Huh7.5.1 HCVcc-Cre infection, luciferase reporter, 44 h | Potency, µM (top dose mostly 41.8 µM), for the others: at the highest dose activity change, negative = inhibition, most hits filed as inhibitors; active means well fitted inhibition curve with a large enough effect; inconclusive means small, poorly fitted or top-dose-only effect, or another doubt; inactive means no such curve, though single readings can be large or run the other way; further: potency means the concentration at half of the fitted maximal effect
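Infectious HCV cell culture screen: compound-treated cells (1,000/well, pre-plated 4 h) are infected with HCVcc-Cre at roughly 0.5 moi and grown 44 h. Infection is quantified by luciferase signal after 15 min substrate incubation at room temperature.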
HCMV antiviral: qHTS Assay for inhibitors of the human cytomegalovirus (HCMV); HFF cells, HCMV-luciferase reporter, 72 h; hits give low values; activity change, negative = inhibition, % at 57.5 µM; hit rate 4.5% among 410,000; AID 1259415, 2018; in the data active means activity change below about -60%; inconclusive means no clear call, values can overlap the other calls; inactive means above about -39%
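Two compound doses tested in HFFs infected with HCMV-luciferase, MOI 1 PFU/cell, 72 h at 37C. Lysate luminescence read with OneGlo; data normalized against buffer-only and 10uM Salinomycin inhibitor controls.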
LASV entry inh: qHTS for Inhibitors of binding or entry into cells for Lassa Virus; Lassa virus pseudotype entry inhibition, cell reporter; Potency, µM (highest dose often 37.9 µM), for the others: at the top dose activity change, negative = inhibition, usual class: inhibitors; hit rate 1.2% among 300,000; AID 540256, 2011; calls by dose curve; tested in HEK293 cells; further: potency means the concentration at half of the fitted maximal effect; nearly all actives have a fitted effect of over 50% in size
Marburg entry inh: qHTS for inhibitors of binding or entry into cells for Marburg Virus; hit rate 1.8% among 300,000; Marburg virus pseudotyped entry inhibition, cell reporter; AID 540276, 2011; Potency, µM (titrated, usually from 37.8 µM), for inactives: at the highest dose activity change, negative = inhibition, hits mostly inhibitors; calls by dose curve; tested in HEK293 cells; further: potency means the concentration at half of the fitted maximal effect
* = called active by the depositor; u = inconclusive; x = not tested or not shown; ! = repeats disagree; [ ] = remark or other dose. In the library only some 7.9% were active in any assay of this set; here they are far more common. On the % scale 0 is the no-effect control and ±100 the full control effect.

SMILES	FMDV inh	HCV inhibitor	HCMV antiviral	LASV entry inh	Marburg entry inh
COc1cccc(-c2nnc(SCC(=O)NC3CCCCC3)o2)c1	21%	x	-9	-4%[46.1 µM]	0%[46.1 µM]
COc1cc2c(cc1NC(=O)COC(=O)[C@@H](NC(=O)c1ccccc1)C(C)C)oc1ccccc12	-6%	7.1µM*	10	-25%	u
COc1ccc(C2=Nn3c([n+](C)c4ccccc43)SC2)cc1	u	2.2µM*	-81*	x	x
CCCCCCCCCC(=O)N/N=C(\C)c1cccnc1	-29%	16%	11	4%	12%[46.1 µM]
Cc1nn(C(=O)c2cccc(Cl)c2)c(C)c1S(=O)(=O)N1CCOCC1	u	x	-4	29%[46.1 µM]	x
CC1OC(OC2CC(O)C3(CO)C4C(O)CC5(C)C(C6=CC(=O)OC6)CCC5(O)C4CCC3(O)C2)C(O)C(O)C1O (stereo not drawn)	u	u	-72*	x	x
CCOc1ccc(C2C(=O)N(C3CCCCCC3)CC(=O)N2Cc2ccc(F)cc2)cc1OC (stereo not drawn)	-10%	x	u	-13%[46.1 µM]	x
O=C(Cc1ccc(-c2ccccc2)cc1)NNC(=S)NCc1ccco1	-14%	11µM*	-21	u	-30%[46.1 µM]
CCOC(=O)c1ccc2c(c1)nc(COc1ccc3ccccc3c1)n2CC	-16%	-21%	-36	u	4.6µM*
CC1CCN(C(=O)CN2C(=O)c3ccccc3S2(=O)=O)CC1	49%	-1%	-16	7.9µM*	u
CCn1c(C)cc(C=C2C(=O)c3ccccc3C2=O)c1C	-76%	u	32	u	13µM*
Cc1noc(/C=C/c2ccccn2)c1[N+](=O)[O-]	-26%	-6%	-102*	u	u
O=C(N=Nc1c(O)[nH]c2ccc(Br)cc12)c1ccco1	8%	x	2	x	x
Cc1cccc(N2CCN(C(=O)c3ccc(NC(=O)c4nsc5ccccc45)cc3)CC2)c1C	0%	x	126	8%[46.1 µM]	x
CC(=O)O[C@H]1Cc2ccccc2N(C(N)=O)c2ccccc21	x	x	x	u	-11%
COc1ccccc1OC1=NS(=O)(=O)c2ccccc21	40µM*	22%	34	11%	6%
O=C(COc1ccc(C(=S)N2CCCC2)cc1)Nc1ccccc1C(F)(F)F	0%	-18%	-65*	u	16%
O=C(O)c1cc(O)c2c(c1)[C@H]([C@H]1c3cc(C(=O)O)cc(O)c3C(=O)c3c(O[C@@H]4O[C@H](CO)[C@@H](O)[C@H](O)[C@H]4O)cccc31)c1cccc(O[C@@H]3O[C@H](CO)[C@@H](O)[C@H](O)[C@H]3O)c1C2=O	-24%	x	x	x	x
COc1cccc(Cn2c(NCc3ccc(C)cc3)nc3c2c(=O)n(C)c(=O)n3C)c1	-21%	x	4	-6%[46.1 µM]	3%[46.1 µM]
COC(=O)CCn1cnc2onc(-c3cc(F)cc(F)c3)c2c1=O	-1%	x	0	0%[46.1 µM]	-2%[46.1 µM]
CCC/C(O)=C1\C(=O)CC(C)(C)CC1=Nc1ccc(OC)cc1OC	0%	-11%	21	-24%	2µM*
Cc1cc(C2=NNC(=NC3CC3)SC2)c(C)n1Cc1ccco1	3.2µM*	u	-98*	u	u
C=CCn1c(C)cc(-c2csc(NC(=O)C3CCN(c4ncnc5sc(C)c(C)c45)CC3)n2)c1C	u	-19%	11	x	x
CCCCCNC(=O)C1CCC(Cn2c(=O)c3sccc3n(CC)c2=O)CC1 (stereo not drawn)	-10%	x	7	1%[46.1 µM]	x
Cc1cccn2c(=O)c3cc(C#N)c(=O)n(-c4nnc(SCc5ccc(F)cc5)s4)c3nc12	-11%	x	-3	-6%[46.1 µM]	9%[46.1 µM]
CCc1ccc(C2C(C(=O)Nc3ccccc3OC)=C(C)Nc3nc(SCc4ccccc4)nn32)cc1 (stereo not drawn)	-7%	x	12	-14%[46.1 µM]	-4%[46.1 µM]
Nc1c(N2CCN(c3ccccc3)CC2)c2ccccc2oc1=O	-26%	2%	-100*	16%	-18%
CCOc1ccc(CN2CCc3nc(N4CCN(c5ncccn5)CC4)ncc3C2)cc1OC	u	x	u	-29%[46.1 µM]	x
COc1cccc(NC(=O)c2ccc(S(=O)(=O)N3CCCC3)cc2)c1	-14%	1%	-27	x	u
CC(C)[C@H](NC(=O)OCc1ccccc1)C(=O)N[C@H](C=O)Cc1ccccc1	8%	x	x	7%	0.65µM*
